tim10-1 inh: growth inhibitors of tim10-1 mutant yeast, primary screen, luminescence, uHTS; S. cerevisiae tim10-1 ts strain growth, BacTiter-Glo, 24 h; inhibition, % at 20 µM; hit rate 2.2% among 330,000; AID 463190, 2010;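 active means inhibition of at least 40%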;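 further: mutant grown at 25 °C; 0% = DMSO wells with yeast and 100% = wells holding no yeast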
TIM10 inh: growth inhibitors of isogenic TIM10 control yeast, primary screen, counter-screen for tim10-1 yeast inhibitor project, luminescence, uHTS; AID 463195, 2010; hit rate 1.4% among 330,000; S. cerevisiae TIM10 strain growth, BacTiter-Glo luminescence, 24 h; inhibition, % at 10 µM;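 active means inhibition of 40% or more at the single tested concentration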;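 further: wild-type TIM10 isogenic control strain grown at permissive 25 °C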
tim23-1 inh: growth inhibitors of tim23-1 mutant yeast, primary screen, luminescence, uHTS. S. cerevisiae tim23-1 growth, BacTiter-Glo luminescence, 24 h. inhibition, % at 20 µM. hit rate 1.3% among 330,000. AID 463212, 2010;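 active means growth inhibition of the mutant yeast at or above 50%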;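 further: temperature-sensitive mutant grown at 25 °C; plate controls were DMSO-treated mutant yeast for no effect and medium wells lacking yeast for full effect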
PfHsp90 set2: growth inhibition of PfHsp90-expressing yeast, primary screen, antimalarial PfHsp90 inhibitor project, S. cerevisiae, BacTiter-Glo luminescence, single point, set 2; BacTiter-Glo ATP, 48 h; yeast lacking PDR1 and PDR3 efflux regulators; hit rate 0.32% among 310,000; inhibition, % at 9.4 µM; AID 504621, 2011;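 active means every replicate shows inhibition above about 80%, whatever the replicate mean, limit read from the data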;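 further: 0% = DMSO neutral controls and 100% = 20 µM radicicol positive controls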
NALP3 yeast inh: NALP3 inflammasome inhibitors in reconstituted yeast, primary screen, luminescence, uHTS; Yeast reconstituted NLRP3/ASC/caspase-1, beta-gal luminescence, 24 h; inhibition, % at 10 µM; hit rate 0.39% among 330,000; AID 2825, 2010;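 active means inhibition of 50% or more; inactive means inhibition below 50%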;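 further: plate controls were induced DMSO wells for no effect and uninduced yeast grown without galactose for full effect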
NALP1 yeast inh: NALP1 inflammasome inhibitors in reconstituted yeast, colorimetric, S. cerevisiae, triplicate retest | S. cerevisiae NALP1/ASC/caspase-1 growth, X-gal OD620, 72 h | hit rate 0.61% among 280,000 | inhibition, % at 10 µM; in the data active means inhibition mostly above about 24%, no sharp cut-off; inactive means mostly below about 32%
TIM10 conf: growth inhibitors of wild-type TIM10 yeast, confirmation, counter-screen for tim10-1 synthetic lethality project, single concentration, luminescence, S. cerevisiae. AID 463215, 2010. hit rate 63% among 4,600. shares compounds with TIM10 inh. S. cerevisiae tim10 strain growth, BacTiter-Glo luminescence, 24 h. inhibition, % at 10 µM;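 active means inhibition of yeast growth at or above a set limit in either of two replicates at 10 µM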;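 further: this counterscreen used the strain with wild-type TIM10; 0% = yeast with DMSO and 100% = medium wells lacking yeast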
The depositor's hits bear a star; . = not tested or not shown. Rows were chosen to be rich in hits. Some 4.1% of all compounds tested hit in one or more screens of this group.

SMILES	tim10-1 inh	TIM10 inh	tim23-1 inh	PfHsp90 set2	NALP3 yeast inh	NALP1 yeast inh	TIM10 conf
CCOC(=O)c1c(-c2ccc(C)cc2)cn2ccccc12	10	-8	39	-3	10	1	.
CNc1ccc(/C=C/C(=O)c2cccc3ccccc23)cc1[N+](=O)[O-]	39	45*	39	-16	29	23	-9
COc1ccc(-c2cc(=NC(CC(C)C)C(=O)O)c3cc(C)ccc3o2)cc1 (stereo not given)	31	61*	29	0	20	33	44*
C#CCn1cc(/C=N/Nc2nc3ccccc3[nH]2)c2ccccc21	-88	-33	15	-5	15	20	.
COc1ccc(C(=O)NC(Nc2ccccc2)C(Cl)(Cl)Cl)cc1 (stereo not given)	28	50*	13	5	32	-7	32*
O=C1c2ccccc2C(=O)c2cc(NC(=O)C3CC3)ccc21	34	44*	38	7	36	46	16
CS(=O)(=O)N1CCN(c2ccc(NC(=S)NC(=O)c3cccs3)cc2)CC1	-9	5	1	1	10	-2	.
CCOC(=O)c1c(CN2CCOCC2)n(-c2ccccc2)c2cc(Br)c(O)c(CN(C)C)c12	38	57*	35	-10	21	12	40*
COc1ccc(N2C(=O)CC(N3CCC(O)(c4ccc(Br)cc4)CC3)C2=O)cc1 (stereo not given)	25	-4	5	.	12	23	.
COc1ccc(C(=O)Nc2ccccc2C(=O)NCc2cccnc2)cc1OC	-1	8	4	-2	10	-15	.
COc1ccc(NC(=O)c2ccc(NC(=O)c3cccs3)cc2)cc1	-9	-24	-21	6	4	32	.
CCC(C)(C)C1CCc2[nH]nc(C(=O)N/N=C(\C)c3ccco3)c2C1 (stereo not given)	31	45*	47	-5	-6	-3	25
CC(C)CCn1c(N2CCN(c3cccc(Cl)c3)CC2)nc2c1c(=O)[nH]c(=O)n2C	27	41*	21	-18	2	8	-8
Cc1ccc(-c2nnc(N(C)C(=O)c3cccnc3)s2)cc1	14	42*	46	24	37	41*	8
NCC1CC2c3ccccc3C1c1ccccc12 (stereo not given)	-16	7	19	4	15	7	.
CCOc1ccc(N/C(SCc2cccc([N+](=O)[O-])c2)=C(/C#N)C(N)=O)cc1	39	46*	38	-57	-3	5	41*
Cc1cccc(C(=O)O/N=C(\N)c2ccc(Cl)cc2)c1	37	35	34	0	19	23	.
c1ccc(OCCOCCN2CCN(C(c3ccccc3)c3ccccc3)CC2)cc1	29	43*	14	6	17	25	-4
OCCCn1c(C2CCCN2c2nc(-c3ccc(Cl)cc3)cs2)nc2cc(Cl)c(Cl)cc21 (stereo not given)	18	3	6	-17	16	.	.
COc1cc(NC(=S)Nc2cccc(C)n2)cc(OC)c1OC	37	47*	17	-7	27	-22	30*
O=C(COC(=O)c1c(F)cccc1F)NCc1cccs1	-5	71*	8	.	13	.	-1
O=C(/C=C/c1ccc2ccccc2n1)c1cc(Br)ccc1O	34	52*	35	-14	13	18	31*
COc1ccc(OC)c(NC(=O)COC(=O)CN2C(=O)NC3(CCCC3)C2=O)c1	3	-1	11	4	-13	.	.
Cc1ccc(Oc2ccc(-c3nc(N)nc(N)n3)cc2)cc1	27	45*	23	-14	23	4	-36
CCC(CC)C(=O)Nc1cccc(-c2ccc3nncn3n2)c1	14	7	11	-2	14	-2	.
SMILES	tim10-1 inh	TIM10 inh	tim23-1 inh	PfHsp90 set2	NALP3 yeast inh	NALP1 yeast inh	TIM10 conf
Cc1occc1C(=O)N/N=C/C=C/c1ccccc1	-25	-27	27	3	5	-16	.
O=C(NC(=S)Nc1ccccc1N1CCCC1)c1cccs1	34	0	35	7	-42	-24	.
N#Cc1c(NCCCO)nc(NCc2ccccc2)c2c1CCN(Cc1ccccc1)C2	38	13	14	19	13	-1	.
CCC1CCCCN1C(=S)NC(=O)c1cccs1 (stereo not given)	28	12	31	-1	12	-9	.
COc1ccc(-c2nn(-c3ccccc3)cc2/C=N/NC(=S)NC(C)C)cc1OC	36	48*	43	-156	4	8	49*
Cc1sc2ncnc(SCC(=O)NC(=O)NCc3ccco3)c2c1C	-8	50*	-24	-5	19	25	0
CCOc1ccc2c(c1)/C(=N/N1C(=O)c3ccccc3C1=O)C(=O)N2	17	23	16	31	12	-8	.
COc1ccc(C(=O)N2CC3(CC(c4cccc(NC(=O)CC(c5ccccc5)c5ccccc5)c4)=NO3)C[C@H]2C(N)=O)cc1 (stereo not given in full)	24	96*	22	10	13	.	-5
O=[N+]([O-])c1cccc(-c2cc(-c3cc(Br)ccc3O)[nH]n2)c1	31	47*	36	-80	11	6	43*
COc1cc(C(=O)Nc2ccn(C)n2)ccc1OC(F)F	-10	-2	-7	.	5	.	.
COc1ccc2nc(NC(=O)CSCC(=O)Nc3cc(C)on3)sc2c1	3	4	7	1	1	.	.
O=C(COC(=O)c1ccc(O)cc1)Nc1ccccc1	-1	-9	15	-16	5	1	.
OCC[C@H]1C[C@@H](O)[C@H](O)[C@@]2(OCc3ccccc32)O1	8	-8	-12	22	-9	.	.
COc1ccc(-c2oc3cc(O)c(OC)c(O)c3c(=O)c2OC)cc1O	.	.	.	3	.	.	.
O=C(Cc1ccccc1)c1ccc(Cl)cc1	5	-8	-9	4	-7	10	.
COc1ccc2c(c1)C(=NO)c1cc(OC)ccc1-2	38	45*	10	-6	44	.	38*
CC1CCN(C(=O)COC(=O)C2CCN(S(=O)(=O)c3c(Cl)cccc3Cl)CC2)CC1	-1	8	12	.	10	.	.
COc1ccc(CNS(=O)(=O)CCNCCc2ccccc2)cc1	.	.	.	6	.	.	.
O=C(N=Nc1c(O)[nH]c2ccc(Br)cc12)c1ccccc1-n1cccc1	32	48*	30	17	11	-2	35*

Screening data deposited in PubChem by several laboratories.
